# Laboratory results as given in PubChem BioAssay (NCI).
# About 83,000 compounds went through this panel and 20% of them were active in at least one assay; those are over-represented in the sample as a whole.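 Single-concentration screen, 48 h exposure, 96-well plates. Endpoint: percent growth. Below 10 = active.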 A number with no mark means an inactive call. Calls of active or inactive are those of the source.
# Columns and labels:
# Assay in all cases: NCI-60 one-dose screen, 48 h (100 = growth as untreated, 0 = no growth, -100 = all killed)
# HOP-92 NSCLC = details: 10 µM unless noted
# NCI-H522 lung = details: 10 µM unless noted
# COLO 205 colon = details: 10 µM
# SNB-19 CNS = details: 10 µM unless noted
# U251 CNS = details: 10 µM unless noted
# SK-MEL-5 melanoma = details: 10 µM unless noted
# SK-MEL-2 melanoma = details: 10 µM unless noted
# EKVX NSCLC = details: 10 µM unless noted
# SN12C renal = details: 10 µM unless noted
# TK-10 renal = details: 10 µM unless noted
# ACHN renal = details: 10 µM unless noted
# SR leukemia = details: 10 µM
# IGROV1 ovarian = details: 10 µM
# HS 578T breast = details: 10 µM unless noted
# T-47D breast = details: 10 µM unless noted
# MDA-MB-435 melanoma = details: 10 µM unless noted
# NCI-H322M lung = details: 10 µM unless noted
# CCRF-CEM leukemia = details: 10 µM unless noted
# HCT-116 colon = details: 10 µM unless noted
Structure (SMILES),growth (HOP-92 NSCLC),growth (NCI-H522 lung),growth (COLO 205 colon),growth (SNB-19 CNS),growth (U251 CNS),growth (SK-MEL-5 melanoma),growth (SK-MEL-2 melanoma),growth (EKVX NSCLC),growth (SN12C renal),growth (TK-10 renal),growth (ACHN renal),growth (SR leukemia),growth (IGROV1 ovarian),growth (HS 578T breast),growth (T-47D breast),growth (MDA-MB-435 melanoma),growth (NCI-H322M lung),growth (CCRF-CEM leukemia),growth (HCT-116 colon)
CC(=O)O[C@H]1CCC2C3CCC4=C/C(=N/O)CCC4(C)C3CCC21C (some centres undefined),89.8%,83.2%,107%,90.7%,83.3%,87.4%,85.4%,88.5%,103%,103%,108%,36.7%,87.6%,55.2%,95.6%,20.3%,,,
CC1CC=CCC12C(=O)NC(=S)NC2=O (centres undefined),105%,101%,122%,109%,,103%,,95.9%,99.8%,103%,106%,,117%,102%,98.2%,106%,118%,82.6%,108%
O=S(=O)(O)c1ccc(-c2ccc([As](=O)(O)O)cc2)cc1,-91% (active),88.8%,114%,97.7%,,110%,101%,101%,104%,95.5%,,101%,107%,110%,89.5%,103%,104%,99.7%,108%
c1ccc(-c2ccc3ccccc3[o+]2)cc1,83.2%,81.2%,111%,93.3%,93.4%,,88.8%,87.1%,90.2%,,91.6%,84.5%,,94.1%,75.6%,101%,,92.4%,95.7%
